Consider four molecules from PubChem BioAssay.

Experiment [1] concerns Wnt5a (protein binding on small-molecule microarray). The experiment in a line: small molecules binding Wnt5a protein – biophysical, small-molecule microarray, 635/667 nm fluorescence, primary screen (AID 1142).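 Note: fluorescence read at 667 nm with signal to noise per printed feature.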 To be noted: 635 nm fluorescence, higher = more signal.
A short description of experiment [2]: ATP-based viability of Huh7 replicon cells – cell-based, CellTiter-Glo luminescence, basal, 48 h, cytotoxicity control for HCV replication inhibitor project, primary screen (AID 1143).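 Note: Huh7 hepatoma cells carrying a hepatitis C replication reporter with no stimulus; test concentration not given here.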 To be noted: Huh7 HCV replicon, CellTiter-Glo luminescence, 48 h, higher = more signal, called active from +8 up or from −8 down unless noted.
The nature of experiment [3]: Pseudomonas biofilm growth suppression – PAO1 strain, BacTiter-Glo luminescence, LB-PBS, primary screen (AID 1144). To be noted: P. aeruginosa PAO1 biofilm, 12 h, higher = more signal.
Experiment [4] is described as follows: basal CRE-LacZ reporter activity in PC12 – cell-based, unstimulated, primary screen (AID 1145). To be noted: no forskolin, luminescence, 4.5 h; higher = more signal, called active from +8 up or from −8 down unless noted.
Experiment [5] can be described thus: forskolin-driven CRE-LacZ activity in PC12 – cell-based, CRE-LacZ reporter, forskolin-stimulated, primary screen (AID 1146).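 Note: PC12 cells with 6xCRE LacZ reporter stimulated by forskolin 10 µM; beta-galactosidase reporter signal reflecting CREB driven transcription.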 To be noted: luminescence, 4.5 h; higher = more signal, called active from +8 up or from −8 down unless noted.
Experiment [6] concerns the target Streptavidin (Streptomyces avidinii) (UniProt P22629). The experiment in a line: compounds binding control protein streptavidin – biophysical, small-molecule microarray, 635/667 nm fluorescence, artefact control for SMM compound annotation, primary screen (AID 1147).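 Note: signal reflects streptavidin binding to arrayed compounds as a control protein.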 To be noted: higher = more signal.
Experiment [7] can be described thus: probe aInhba binding on compound microarray – biochemical, small-molecule microarray, 635/667 nm fluorescence, primary screen (AID 1148).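 Note: score merges 667nm spot fluorescence with signal-to-noise for antibody binding to printed compounds.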 The note with it: higher = more signal; small-molecule microarray, probe aInhba, fluorescence unless noted.
The target of experiment [8] is Torsin-1A (Homo sapiens) (UniProt O14656). Briefly: TOR1A wild-type binding on microarray – cell lysate, small-molecule microarray, lysate, 635/667 nm, primary screen (AID 1149). To be noted: COS7 hTOR1A-WT lysate, 635 nm fluorescence, higher = more signal.
Chain of Torsin-1A (Homo sapiens) (O14656 whole entry, looked up): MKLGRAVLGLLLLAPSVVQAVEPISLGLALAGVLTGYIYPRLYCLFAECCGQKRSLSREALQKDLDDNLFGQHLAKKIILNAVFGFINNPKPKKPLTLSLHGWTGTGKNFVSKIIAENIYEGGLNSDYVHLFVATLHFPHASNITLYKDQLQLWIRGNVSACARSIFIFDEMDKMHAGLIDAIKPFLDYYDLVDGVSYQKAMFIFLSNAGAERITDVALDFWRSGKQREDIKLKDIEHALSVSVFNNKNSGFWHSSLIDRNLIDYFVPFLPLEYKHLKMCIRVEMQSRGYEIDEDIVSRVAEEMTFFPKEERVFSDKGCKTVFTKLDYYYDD
Experiment [9] shares this target. Briefly: torsin A mutant lysate binding on microarrays – cell lysate, small-molecule microarray, COS7 lysate, 635/667 nm fluorescence, primary screen (AID 1150).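 Note: score pools 667 nm emission and signal to noise measuring lysate protein binding.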 To be noted: COS7 hTOR1A mutant lysate, 635 nm fluorescence, higher = more signal.
The test system of experiment [10] is Sonic hedgehog protein (Shh). Briefly: Sonic hedgehog microarray binding compounds – biochemical, small-molecule microarray, 635/667 nm fluorescence, primary screen (AID 1151).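 Note: Shh protein binding to compounds spotted on small-molecule microarray slides; score combines spot fluorescence intensity with signal-to-noise across triplicate slides.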 To be noted: 635 nm fluorescence, higher = more signal.
Experiment [11] in a line: optical density shifts of acrAB sulA E. coli – strain DRC41, OD650, 48 h, E. coli filamentation inducer project, primary screen (AID 1152).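 Note: E. coli MC1000 strain DRC41 lacking acrAB efflux pump and sulA.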 To be noted: higher = more signal, called active from +8 up or from −8 down unless noted.
Experiment [12] in a line: probe aLefty1 binding on compound microarray – biochemical, small-molecule microarray, 635/667 nm fluorescence, primary screen (AID 1153).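 Note: score merges spot fluorescence with signal-to-noise ratio from the scanned slide images.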 To be noted: higher = more signal; small-molecule microarray, probe aLefty1, fluorescence unless noted.
Experiment [13] in a line: plasmodial surface anion channel blockers, osmotic lysis – cell-based, P. falciparum Indochina, OD700, 1 h, primary screen (AID 1154). The note with it: P. falciparum Indochina infected RBC osmotic lysis; higher = more signal, called active from +8 up or from −8 down unless noted.
The nature of experiment [14]: plasmodial surface anion channel blockers, osmotic lysis – cell-based, P. falciparum Indochina, OD700, 2 h, primary screen (AID 1155).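 Note: lysis reports solute entry through the parasite surface anion channel PSAC.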 To be noted: P. falciparum Indochina infected erythrocytes; higher = more signal, called active from +8 up or from −8 down unless noted.
Experiment [15] can be described thus: changes in parasitized red cell lysis, either direction – P. falciparum Indochina, OD700, 3 h, PSAC antagonist project, primary screen (AID 1156). The note with it: P. falciparum-infected erythrocytes, osmotic lysis; higher = more signal, called active from +8 up or from −8 down unless noted.
Experiment [16] is described as follows: plasmodial surface anion channel blockers, osmotic lysis – cell-based, P. falciparum Indochina, OD700, 18 h, primary screen (AID 1157). The note with it: P. falciparum Indochina infected erythrocytes, osmotic lysis OD700, 18 h; higher = more signal, called active from +8 up or from −8 down unless noted.
Experiment [17] is described as follows: S6 kinase pathway phospho-S6 level changes – cell-based, A549, cytoblot, luminescence, serum-stimulated, primary screen (AID 1158).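 Note: serum-stimulated A549 lung adenocarcinoma cells; signal is phosphorylated S6 detected by cytoblot immunostaining with HRP secondary.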 The note with it: 5 h, higher = more signal.
Experiment [18] addresses NADPH oxidase 2 (Homo sapiens) (UniProt P04839). The experiment in a line: compounds shifting NOX2 Amplex Red fluorescence – cell-based, HEK293-NOX2, PMA-stimulated, NOX inhibitor project, primary screen (AID 1159). Note: test concentration not given here. To be noted: 45 min; higher = more signal, called active from +8 up or from −8 down unless noted.
Experiment [19] deals with NADPH oxidase 4 (Homo sapiens) (UniProt Q9NPH5). Briefly: compounds shifting NOX4 Amplex Red fluorescence – cell-based, HEK293-NOX4, tetracycline-induced, NOX inhibitor project, primary screen (AID 1160). The note with it: HEK293-NOX4, Amplex Red H2O2 fluorescence, 45 min; higher = more signal, called active from +8 up or from −8 down unless noted.
Chain of NADPH oxidase 4 (Homo sapiens) (Q9NPH5 whole entry, looked up): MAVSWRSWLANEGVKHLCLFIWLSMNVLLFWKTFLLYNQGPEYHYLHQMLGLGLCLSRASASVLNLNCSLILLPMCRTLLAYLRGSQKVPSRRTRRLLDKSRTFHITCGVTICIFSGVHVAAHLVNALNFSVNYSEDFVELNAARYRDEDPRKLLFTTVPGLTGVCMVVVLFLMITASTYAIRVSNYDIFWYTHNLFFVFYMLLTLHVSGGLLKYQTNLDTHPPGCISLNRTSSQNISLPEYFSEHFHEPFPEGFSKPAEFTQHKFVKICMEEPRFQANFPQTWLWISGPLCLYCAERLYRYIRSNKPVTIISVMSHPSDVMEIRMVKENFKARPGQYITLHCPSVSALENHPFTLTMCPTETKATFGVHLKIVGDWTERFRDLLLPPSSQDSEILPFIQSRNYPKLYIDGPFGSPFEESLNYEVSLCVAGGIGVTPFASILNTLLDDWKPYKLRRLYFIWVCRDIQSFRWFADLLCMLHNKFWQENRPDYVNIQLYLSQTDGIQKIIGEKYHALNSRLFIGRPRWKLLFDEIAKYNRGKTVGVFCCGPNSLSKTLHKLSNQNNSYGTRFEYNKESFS
In experiment [20] the target is NADPH oxidase 5 (Homo sapiens) (UniProt Q96PH1). Briefly: compounds shifting NOX5 Amplex Red fluorescence – cell-based, HEK293-NOX5, NOX inhibitor project, primary screen (AID 1161). The note with it: HEK293-NOX5, ionomycin, 45 min, higher = more signal.
Chain of NADPH oxidase 5 (Homo sapiens) (Q96PH1 whole entry, looked up): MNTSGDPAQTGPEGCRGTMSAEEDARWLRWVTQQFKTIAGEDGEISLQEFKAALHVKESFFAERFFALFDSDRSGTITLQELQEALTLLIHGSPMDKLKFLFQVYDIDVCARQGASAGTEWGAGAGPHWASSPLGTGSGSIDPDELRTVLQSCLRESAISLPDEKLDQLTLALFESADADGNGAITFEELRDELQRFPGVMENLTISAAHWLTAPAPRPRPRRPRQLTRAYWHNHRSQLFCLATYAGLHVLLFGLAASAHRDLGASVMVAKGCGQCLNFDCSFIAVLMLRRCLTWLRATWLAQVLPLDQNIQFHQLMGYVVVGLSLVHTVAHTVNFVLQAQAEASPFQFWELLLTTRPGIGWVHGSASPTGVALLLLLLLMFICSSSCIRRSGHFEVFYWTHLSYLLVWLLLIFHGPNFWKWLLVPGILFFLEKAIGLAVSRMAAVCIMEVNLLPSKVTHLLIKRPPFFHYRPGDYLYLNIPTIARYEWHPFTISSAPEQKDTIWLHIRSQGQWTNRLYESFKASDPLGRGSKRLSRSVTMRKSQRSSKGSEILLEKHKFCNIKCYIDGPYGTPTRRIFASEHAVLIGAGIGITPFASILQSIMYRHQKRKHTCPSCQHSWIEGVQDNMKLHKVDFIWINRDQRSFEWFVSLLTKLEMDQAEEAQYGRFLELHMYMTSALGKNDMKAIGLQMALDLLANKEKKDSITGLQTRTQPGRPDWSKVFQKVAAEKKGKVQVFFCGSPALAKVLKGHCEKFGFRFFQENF

Active and inactive are the calls of the source. Unless noted, the rule behind the calls is not given here.

Chain of NADPH oxidase 2 (Homo sapiens) (P04839 whole entry, looked up): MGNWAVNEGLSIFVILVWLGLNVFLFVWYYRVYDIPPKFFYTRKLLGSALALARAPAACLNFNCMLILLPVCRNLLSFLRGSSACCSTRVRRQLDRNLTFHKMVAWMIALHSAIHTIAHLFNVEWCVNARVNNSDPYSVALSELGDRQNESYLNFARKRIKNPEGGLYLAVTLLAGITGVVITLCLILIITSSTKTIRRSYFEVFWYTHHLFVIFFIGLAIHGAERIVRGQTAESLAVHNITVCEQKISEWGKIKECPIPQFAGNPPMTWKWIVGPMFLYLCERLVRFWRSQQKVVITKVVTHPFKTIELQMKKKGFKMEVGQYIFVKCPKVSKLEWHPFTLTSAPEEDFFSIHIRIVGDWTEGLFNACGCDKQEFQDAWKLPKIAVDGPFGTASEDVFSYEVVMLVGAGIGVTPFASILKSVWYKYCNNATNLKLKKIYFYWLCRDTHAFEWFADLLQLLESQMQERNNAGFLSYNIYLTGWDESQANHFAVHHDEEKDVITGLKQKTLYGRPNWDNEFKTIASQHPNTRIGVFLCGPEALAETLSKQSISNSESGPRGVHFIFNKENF
Chain of Streptavidin (Streptomyces avidinii) (P22629 whole entry, looked up): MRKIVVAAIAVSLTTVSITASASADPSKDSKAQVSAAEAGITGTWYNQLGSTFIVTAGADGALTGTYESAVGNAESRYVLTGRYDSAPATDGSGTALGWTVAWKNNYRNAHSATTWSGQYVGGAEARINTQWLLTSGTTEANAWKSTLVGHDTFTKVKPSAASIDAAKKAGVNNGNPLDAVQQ

Take `CN1CCC(c2ccc(CO)cc2)=CC1C1CC1` (stereo not given): the composite z-score was -0.103 in experiment [1]; -0.333 in [6]; -0.101 in experiment [7]; 0.309 in the experiment with Torsin-1A (Homo sapiens) [8]; 0.431 with Torsin-1A (Homo sapiens) [9]; 1.85 in [10]. In [12], the composite z-score was determined as 0.103. Further, the z-score was -0.209 (inactive) in [2]; 0.656 (inactive) in [3]; 3.78 (inactive) in experiment [4]; 0.54 (inactive) in experiment [5]; -0.492 (inactive) in [11]; 0.899 (inactive) in experiment [13]. The z-score was 0.0137 (inactive) in experiment [14]; -0.38 (inactive) in experiment [15]; 0.0864 (inactive) in experiment [16]; -1.04 in experiment [17]; -0.477 (inactive) in experiment [18]; -0.169 (inactive) in experiment [19]. Moreover, the z-score in experiment [20] was -0.0858.

On to `CCCc1cc2c(n1Cc1cccc(Cl)c1)C(C)C1CN(C(=O)c3ccccc3)C(C)(C(=O)OC)C21` (stereo not given), for which the composite z-score in experiment [1] is 0.318; in experiment [6] it was 0.78; in experiment [7], 0.138; in the experiment with Torsin-1A (Homo sapiens) [8], -0.0514; in the experiment with Torsin-1A (Homo sapiens) [9], 1.27; in experiment [10], -0.083. The molecule further gave a composite z-score in experiment [12] of 0.235. The z-score was -2.78 (inactive) in [2]; 0.00978 (inactive) in experiment [3]; 0.0041 (inactive) in experiment [4]; -1.1 (inactive) in experiment [5]; -1.69 (inactive) in [11]; 2.02 (inactive) in experiment [13]. Moreover, the z-score is 0.676 (inactive) in experiment [14]; 1.22 (inactive) in [15]; 0.153 (inactive) in [16]; -0.46 in [17]; -1.21 (inactive) in experiment [18]; -2.3 (inactive) in experiment [19]. The z-score in [20] is -2.42.

For `C=C(CC1(CNP(=O)(c2ccccc2)c2ccccc2)CC1)c1ccccc1`, the composite z-score in experiment [1] was 0.0774; in [6], -0.0187; in experiment [7], 0.102; in the experiment with Torsin-1A (Homo sapiens) [8] it was -0.27; with Torsin-1A (Homo sapiens) [9] it was 0.449; in experiment [10], -1.31. Further, the composite z-score in experiment [12] was determined as 0.241. In addition, the z-score in experiment [2] is -0.649 (inactive); in experiment [3], 0.366 (inactive); in [4], -0.182 (inactive); in [5] it was -0.418 (inactive); in experiment [11] it was -0.822 (inactive); in experiment [13] it was 1.41 (inactive). Also, the z-score in experiment [14] was 0.453 (inactive); in experiment [15], 1.07 (inactive); in [16], 0.519 (inactive); in experiment [17] it was -0.254; in [18], -0.335 (inactive); in experiment [19] it was -0.4 (inactive). In addition, the z-score in experiment [20] was -2.42.

With `CCc1cc2c(nc1CC)CCN(CCC(C)=NOC)C2`, the composite z-score in experiment [1] was 0.148; in experiment [6] it was 0.496; in experiment [7], -0.0645; with Torsin-1A (Homo sapiens) [8] it was 1.23; in the experiment with Torsin-1A (Homo sapiens) [9] it was 1.57; in experiment [10], 1.05. In experiment [12], this molecule gave a composite z-score of 0.393. Also, the z-score in experiment [2] is -0.295 (inactive); in experiment [3] it was -1.01 (inactive); in [4] it was 1.82 (inactive); in experiment [5], -0.26 (inactive); in experiment [11], -1.88 (inactive); in experiment [13], 1.69 (inactive). Also, the z-score in [14] was 1.29 (inactive); in [15], 0.194 (inactive); in experiment [16] it was 0.612 (inactive); in experiment [17] it was 0.481; in [18], -0.0413 (inactive); in experiment [19], -1.48 (inactive). Moreover, in experiment [20], the z-score is 1.13.
